# Screen size: about 1,000 compounds; about 150 (15%) were called active.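 How the source made its calls: active means activity change at least 3 SD of negative controls below their mean in both duplicate wells; inactive means the rest.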 Only a selection was taken, and actives are over-represented in it overall.
# Target: Potassium voltage-gated channel subfamily KQT member 1 (Homo sapiens) (UniProt P51787)
# Assay: KCNQ1 thallium flux decrease by hits – cell-based, FluxOR thallium flux, counter-screen for KCNQ2 inhibitor project (AID 493026);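 further: CHO cells stably transfected with KCNQ1 and depolarized by potassium stimulus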;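 on activity change, negative = inhibition: peak minus minimum fluorescence over baseline after thallium addition; 0% = vehicle negative control and -100% = blank without thallium stimulus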
# Details: KCNQ1-expressing cells, FluxOR thallium flux fluorescence, at 10 µM; active compounds read low
# Sequence of Potassium voltage-gated channel subfamily KQT member 1 (Homo sapiens) (P51787 whole entry, looked up): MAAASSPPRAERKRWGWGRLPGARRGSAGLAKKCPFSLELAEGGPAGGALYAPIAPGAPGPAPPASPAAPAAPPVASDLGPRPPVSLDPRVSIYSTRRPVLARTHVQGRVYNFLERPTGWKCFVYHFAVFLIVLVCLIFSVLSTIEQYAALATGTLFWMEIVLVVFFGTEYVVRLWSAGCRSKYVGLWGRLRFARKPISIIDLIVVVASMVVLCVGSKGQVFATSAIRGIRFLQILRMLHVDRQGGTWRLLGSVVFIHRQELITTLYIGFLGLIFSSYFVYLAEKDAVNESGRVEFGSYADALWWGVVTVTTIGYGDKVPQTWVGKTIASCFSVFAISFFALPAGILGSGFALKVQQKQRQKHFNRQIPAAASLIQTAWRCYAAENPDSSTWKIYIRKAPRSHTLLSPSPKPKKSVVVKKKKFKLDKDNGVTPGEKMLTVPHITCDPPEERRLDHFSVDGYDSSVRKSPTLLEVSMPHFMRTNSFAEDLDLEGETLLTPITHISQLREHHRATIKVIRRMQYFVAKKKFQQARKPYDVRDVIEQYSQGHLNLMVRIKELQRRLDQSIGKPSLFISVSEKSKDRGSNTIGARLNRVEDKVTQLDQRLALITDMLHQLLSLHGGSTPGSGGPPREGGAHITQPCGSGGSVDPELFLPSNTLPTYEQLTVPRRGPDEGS
row,Compound,"activity change, negative = inhibition"
1,O=C(NC(c1ccc(Cl)cc1)P(=O)(Oc1ccccc1)Oc1ccccc1)OCc1ccccc1 (configuration not stated),inactive
2,CN(C)CC1Oc2ccccc2OC1(O)c1ccccc1 (configuration not stated),-30.5% (active)

# Reference: PubChem BioAssay AID493026 (Johns Hopkins Ion Channel Center, 2011)
